Source: PubChem
Compounds with a hit are over-represented: about 5.2% of the library has one in this group of screens.
ALR H2O2 inh – human ALR oxidase inhibition via reduced H2O2 | AID 485317 | 3.8% of 290,000 active | purified ALR, DTT oxidation, H2O2 HRP-luminol luminescence | inhibition, % (concentration not given with the values) | P55789;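 active = mean replicate inhibition above about 79%, with every replicate also reaching it, limit read from the data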
Target sequence (P55789 whole entry, looked up): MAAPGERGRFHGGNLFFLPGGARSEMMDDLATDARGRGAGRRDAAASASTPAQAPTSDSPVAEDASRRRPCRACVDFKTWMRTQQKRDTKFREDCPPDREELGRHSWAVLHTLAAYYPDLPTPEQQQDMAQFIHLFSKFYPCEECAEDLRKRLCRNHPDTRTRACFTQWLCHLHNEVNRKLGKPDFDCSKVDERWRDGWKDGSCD
APOBEC3A inh – inhibitors of human APOBEC3A DNA deaminase | P31941 | recombinant A3A, FAM/TAMRA ssDNA deamination fluorescence | inhibition, % at 20 µM | 0.41% of 330,000 active;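 active = at least 40% inhibition at 20 µM here, with at most 30% in a related deaminase screen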;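 also: plate controls were A3A with DMSO for no effect and wells lacking A3A enzyme for full effect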
Target sequence (P31941 whole entry, looked up): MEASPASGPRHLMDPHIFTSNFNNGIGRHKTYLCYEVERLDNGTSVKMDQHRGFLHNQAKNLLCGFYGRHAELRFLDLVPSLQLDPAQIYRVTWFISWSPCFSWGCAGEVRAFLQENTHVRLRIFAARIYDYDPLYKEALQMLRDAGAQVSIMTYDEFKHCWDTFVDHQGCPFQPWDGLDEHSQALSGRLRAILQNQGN
APOBEC3G inh – APOBEC3G (human) deaminase inhibition. AID 493012. inhibition, % at 20 µM. Q9HC16. 0.28% of 330,000 active. recombinant A3G, ssDNA deamination FAM/TAMRA fluorescence;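 active = inhibition of at least 40% at 20 µM, with no more than 30% in the related APOBEC3A deaminase screen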;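 also: plate controls were DMSO wells with A3G for no effect and wells lacking A3G enzyme for full effect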
M18AAP inhibitor – PfM18AAP enzyme inhibition | recombinant PfM18AAP, H-Glu-NHMec fluorogenic cleavage | inhibition, % at 7.35 µM | 1.2% of 290,000 active;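 active = inhibition above the campaign mean inhibition over all tested compounds plus 3 SD, cut at about 28% in these data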;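 also: 0% = plate median of test compound wells and 100% = 2 mM ZnCl2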
CR mimetic SO – lowers age-related superoxide in aged yeast cells; S. cerevisiae aged cells, superoxide DHE fluorescence; hits give low values; superoxide response (% of plate mean), % at 10 µM; 0.18% of 330,000 active;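 active = superoxide response under a set limit, about three screen SD below normal, cut at about 65% in these data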;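 also: yeast aged for seven days with compound at 30 °C before DHE staining; 100% = average MFI of all compound-treated wells on the plate with controls excluded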
NRP1-CendR mod – alters CendR peptide binding to human NRP-1; O14786; FAM-RPARPAR peptide binding to NRP-1, fluorescence polarization; inhibition, % at 25 µM; 0.85% of 360,000 active; AID 602438;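 active = inhibition or corrected inhibition above about 18%, plus a signal ratio from 0.5 to 1.5, limit read from the data, passing the limit was not always enough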
* marks the source's active call; other numbers are inactive results; · = no result given.

SMILES	ALR H2O2 inh	APOBEC3A inh	APOBEC3G inh	M18AAP inhibitor	CR mimetic SO	NRP1-CendR mod
COc1cccc(NC(=O)c2c([N+](=O)[O-])cnn2C)c1	95.7*	4.5	1.3	1.6	100.2	2.4
CCN(CC)c1ccc(/C=N/NC(=O)c2ccc3c(c2)OCCO3)cc1	·	-2.8	-2.8	8.2	·	18.1
O=C(COC(=O)c1ccc(O)cc1)Nc1cccc(S(=O)(=O)NC2=NCCCCC2)c1	-6.2	-4.6	2.3	-10.6	97.0	5.2
CCC(CC)c1nnc(NC(=O)c2c(-c3ccccc3)noc2C)s1	77.8*	-1.4	-5.4	6.8	98.9	7.4
CCCCn1c(NCc2ccc3c(c2)OCO3)nc2ccccc21	92.1*	-0.1	-4.9	-3.7	85.9	11.2
CCOc1ccc(-c2cc(N3C(=O)Nc4ccccc4N3O)n[nH]2)cc1	97.7*	-2.6	-8.7	0.9	115.9	0.0
Cn1c(SCC(=O)Nc2ccc(Br)cn2)nnc1C1CC1	-9.3	11.9	-3.0	-6.5	96.2	5.5
CCOC(=O)CSc1nc(=O)n2ccccc2n1	-18.4	2.3	-1.5	3.5	90.9	-3.3
O=C(CN1C(=O)C2CC=CCC2C1=O)Nc1ccc(S(=O)(=O)Nc2ncccn2)cc1 (stereo not drawn)	·	5.8	-9.6	1.0	86.3	3.1
c1cc2c(cc1-c1csc(NNC3=NCCCCC3)n1)OCCO2	98.5*	-1.5	-3.2	41.2*	122.7	·
CCOCCCNCC(=O)Nc1cc(S(=O)(=O)N2CCOCC2)ccc1N1CCOCC1	-4.8	-1.2	-3.9	·	82.4	3.5
CCN(CC)CCN1CCN(c2cnc(C)cn2)CC1	·	·	·	·	·	22.9*
Cc1ccc(S(=O)(=O)N(C)c2ccc(OCC(=O)Nc3nc4ccccc4s3)cc2)cc1	-25.7	6.3	2.7	-5.2	101.0	25.3*
CC1=C(C)/C(=N\OC(=O)/C=C/c2ccccc2)C=CC1=O	86.7*	-0.5	-6.1	-1.2	102.4	2.3
Oc1[nH]c2ccc(Br)cc2c1N=NC(=S)N1CCOCC1	99.1*	-7.1	23.1	8.2	102.9	-2.1
Cc1nc(N)sc1C(=O)N/N=C/c1ccccc1[N+](=O)[O-]	-1.3	-0.6	-8.7	5.3	114.6	15.3
COc1ccc(NC2CCCN(C(=O)CCN3CCCC3=O)C2)cc1OC (stereo not drawn)	98.9*	-5.9	-7.3	11.4	101.9	13.5
Cc1c(C(=O)NC2=NCCS2)oc2ccccc12	97.2*	-1.7	-5.6	5.3	88.5	5.7
CC1CCN(C(=S)c2ccc(N(C)C)cc2)CC1	99.1*	-3.7	-6.5	3.7	85.5	-0.5
CCOc1ccc(/C=N/NC(=O)C(=O)N2CCCCCC2)c2ccccc12	·	4.1	-1.9	5.7	·	-8.1
CC1(C)CC(=O)C2=C(C1)Oc1ncn3nc(-c4cccnc4)nc3c1C2c1ccccc1 (stereo not drawn)	·	·	·	·	·	31.1*
Cc1csc(=Nc2ccccc2)n1CCCN1CCCC1=O	98.5*	2.9	-4.6	4.5	94.5	0.9
COCCNC(=O)c1ccc(-c2ccc(OC)cc2C)c2ccoc12	·	·	·	·	·	7.1
COc1cc(C=C2C(=O)OC(C)(C)OC2=O)cc(Cl)c1OCC(=O)Nc1ccccc1	·	4.2	6.1	-5.1	118.3	-62.9
O=C(COc1ccc(Br)cc1CO)Nc1ccc(S(=O)(=O)N2CCCC2)cc1	·	-0.8	-4.8	·	·	-7.8
SMILES	ALR H2O2 inh	APOBEC3A inh	APOBEC3G inh	M18AAP inhibitor	CR mimetic SO	NRP1-CendR mod
Fc1ccccc1NC(=S)NNc1ncc(C(F)(F)F)cc1Cl	21.7	1.3	4.1	28.1*	99.5	-0.4
O=C(Nc1nccs1)c1ccc2ccccc2c1	0.1	-4.0	-5.8	5.9	90.4	2.1
O=C(Cc1ccc(S(=O)(=O)N2CCOCC2)s1)Nc1ccc2c(c1)CCC2	-0.3	-2.9	-3.8	-6.2	114.0	-1.8
CC1CC(C)CN(C(=O)COC(=O)Cc2ccc(Cl)cc2)C1 (stereo not drawn)	-10.5	-3.0	-10.2	-1.6	117.4	5.2
Cc1nc2cc(C(=O)O)ccc2n1C1CCCCC1	-3.5	-1.8	-2.2	-7.4	105.2	0.4
CSc1cccc(-n2cc(-c3ccc4c(c3)OCO4)[nH]c2=O)c1	-14.4	·	·	28.6*	86.5	-16.2
Cc1ccc(O)c(NC(=O)CSc2n[nH]c(-c3ccccc3)n2)c1	7.5	-4.0	-2.5	2.5	105.9	-18.2
CCn1ncc(Br)c1C(=O)N(C)C12CC3CC(CC(C3)C1)C2	0.2	-13.2	-5.1	7.5	104.0	26.6*
Cn1ccnc1SCC(=O)Nc1ccc2c(c1)OCO2	90.4*	0.7	-8.9	9.6	91.1	5.6
COC(=O)c1cc(NCc2cccs2)ccc1N1CCOCC1	99.5*	0.2	-0.2	0.5	101.3	-5.2
Cc1ccc(S(=O)(=O)N2CCOCC2)cc1NC(=O)CSc1nccn1C	·	-0.8	-5.5	2.0	99.8	-7.5
CC1CN2C(c3ccc(Cl)cc3)=CSC2=N1 (stereo not drawn)	99.3*	-7.9	-9.2	9.8	108.0	7.2
COc1cccc(-c2nc(CS(=O)(=O)CC(=O)NCc3ccc4c(c3)OCO4)c(C)o2)c1	95.4*	0.6	20.5	7.5	97.3	1.2
Cc1ccc(C)c(S(=O)(=O)N(C)c2ccc(OC(=O)C3CCN(C(=O)Nc4ccccc4)CC3)cc2)c1	·	·	·	·	·	25.2*
O=C(Nc1ccc2c(c1)OCCO2)C(c1ccccc1F)n1c(=O)c(-c2ccco2)nc2ccccc21 (stereo not drawn)	·	·	·	·	·	-42.2
COc1ccc(Nc2ccnc(Nc3ccc(OC)cc3)n2)cc1	97.6*	-0.5	-6.6	-0.9	94.9	6.5
COC(=O)c1cc(NCc2c(F)cccc2Cl)ccc1N1CCOCC1	99.2*	3.3	0.4	8.8	69.7	-1.4
COC(=O)CN(C#N)c1nc(SC)nc(N(C)C)n1	-2.5	0.1	-3.1	7.5	97.0	-5.9
Cc1ccn2c(=O)c(NC(=O)c3cccs3)c(C)nc2c1	17.1	-4.2	-6.0	·	104.9	6.4
COc1cccc(-c2nc(CS(=O)CC(=O)NC3CCCCC3)c(C)o2)c1 (stereo not drawn)	99.5*	-6.3	-10.8	-1.4	130.5	-9.9
COc1cc(/C=N/NS(=O)(=O)c2ccc(C)c([N+](=O)[O-])c2)ccc1O	99.4*	9.2	-13.2	9.4	102.5	-4.0
O=C(NNc1ccccc1[N+](=O)[O-])Nc1ccc(Cl)c(Cl)c1	-7.7	2.3	2.1	27.8	89.4	7.5
CC1CCc2[nH]c3ccc(C(=O)O)cc3c2C1 (stereo not drawn)	-11.6	-8.9	-2.9	19.1	99.4	-3.5
CC1=NN(C2=NS(=O)(=O)c3ccccc32)C(C)(O)C1 (stereo not drawn)	38.4	-3.9	-6.9	31.0*	101.9	-10.5
C/C(Cn1cnc([N+](=O)[O-])n1)=N\NC(=O)c1ccccc1F	-18.0	2.0	-0.1	-4.9	100.7	-1.6
